The list is not random: actives were taken first. Their share in the collection is about 6.6%.
CSC inhib – cancer stem cell inhibition. cancer stem cell-like cells viability, luminescence. inhibition, % at 7.5 µM. 1.1% of 300,000 active. AID 2717; in the data active = inhibition above about 75%; tested in HMLE shEcad cells
NR3A LBD binder – modulators (binders) of human NR3A ligand-binding domain. Tm shift relative to glycine control, % at 25 µM. NR3A LBD differential scanning fluorimetry, Tm shift; 0% = protein alone, 100% = glycine-bound protein. 2.5% of 340,000 active;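 active = melting temperature shift of at least 10% of the positive control shift, at one fixed dose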
Beta apoptosis – beta cell apoptosis inhibition | protection from apoptosis, % (no concentration beside the values) | INS-1E cytokine-induced death, ATP luminescence, 48 h; percent of positive-control rescue, neutral wells zero | AID 435005 | 0.8% of 300,000 active;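 active = Every replicate reaches about 75%, or at least half do and their mean reaches it too, limit read from the data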;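 note: 0% = cytokine-treated negative control wells and 100% = positive control rescue; higher means more ATP so stronger rescue from cytokine killing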
MPTP inh – blocks calcium-induced mitochondrial swelling | isolated mouse mitochondria, Ca2+ swelling absorbance, 30 min | inhibition, % at 10 µM | 1.4% of 360,000 active;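 active = inhibition of 50% or more, scaled per plate between neutral and stimulator controls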;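 note: 0% = DMSO wells given calcium and 100% = 1 mM EGTA wells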
Mdm2-MdmX inh – human Mdm2/MdmX binding inhibition | O15151+Q00987 | SaOS-2 split-luciferase Mdm2/MdmX complementation, luminescence | inhibition, % at 8 µM | 3% of 330,000 active;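 active = inhibition of at least 50% at 8 µM in the primary screen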
Gli-Sufu block – antagonists of Gli-Sufu signaling | AID 588413 | Sufu-KO-LIGHT fibroblasts, Gli luciferase reporter luminescence | 0.74% of 340,000 active | inhibition, % at 5 µM;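 active = inhibition above about 55%, limit read from the data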;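 note: 0% = DMSO-treated cells and 100% = wells with medium but no cells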
The depositor's hits bear a star; · = not tested or not shown.

SMILES | CSC inhib | NR3A LBD binder | Beta apoptosis | MPTP inh | Mdm2-MdmX inh | Gli-Sufu block
O=c1oc(-c2ccc(O)c(O)c2)cc2cccc(O)c12 | · | 24* | · | 9 | -27 | 7
C=C[C@](C)(CC[C@@]1(C)C(C)CC(OC2OC(C)C(OC3OC(COC(C)=O)C(O)C(O)C3O)C(O)C2O)[C@@]2(C)C(C)=CCCC12)OC1OC(C)C(O[C@@H]2O[C@@H](C)C(O)C(O)[C@H]2O)C(O)C1O (stereo partly specified) | · | 1 | 0 | -1 | 27 | -1
CCOc1cc(/C=C2/C(=O)ON=C2C)ccc1OCc1ccc(F)cc1 | 31 | 2 | -5 | -1 | 30 | -4
CCOc1ccccc1OCc1nn2c(COc3ccccc3)nnc2s1 | -12 | 14* | -5 | -2 | 6 | 4
COc1cc(NC(=O)c2cc(C3CC3)on2)c(OC)cc1Cl | -16 | 14* | 4 | 7 | 11 | 8
COc1ccc2c(c1)Cc1sc(NC(=O)c3ccccc3)nc1-2 | 1 | 10* | 3 | -3 | -9 | -35
COc1ccc(-c2csc(NC(=S)NC(=O)c3cccs3)n2)cc1OC | · | 10* | · | 4 | 41 | 5
COC(=O)[C@]12CCCCC=C1N(Cc1ccc3c(c1)OCO3)C(=O)[C@H](CC(=O)NCCCCc1ccccc1)C2 | · | · | · | -2 | · | ·
COc1ccc(CCNC(=O)c2ccc(=O)[nH]c2)cc1OC | -10 | -2 | -5 | -1 | -28 | 14
COc1ccccc1C1NC(=O)CS1 (stereo unspecified) | -3 | 14* | · | -1 | 14 | 1
N#CCC(=O)Nc1sc2c(c1C(N)=O)CCCC2 | -2 | -1 | · | -2 | 15 | 6
COc1cc(C=NCc2ccccc2)ccc1O | · | · | · | 0 | · | ·
CC1=Nc2ccccc2/C1=C\c1sc(Nc2ccc(C)cc2)nc1O | 85* | 21* | 42 | 4 | 37 | 35
Cc1cc2cc(CN(CC3CCCO3)C(=S)NCc3ccco3)c(=O)[nH]c2cc1C (stereo unspecified) | 13 | 13* | -5 | 2 | 18 | -4
O=C(c1cnn2c1NC(c1ccc(Br)cc1)CC2C(F)(F)F)N1CCN2CCCC2C1 (stereo unspecified) | 80* | -15 | 6 | -1 | 15 | -29
CC(=N\NC(=O)c1ccc([N+](=O)[O-])cc1)/C(=N/O)C(=O)Nc1ccccc1 | -22 | -3 | 3 | -2 | 4 | -3
CC(C)=CCc1c(O)ccc(C2COc3c(CC=C(C)C)c(O)cc(O)c3C2=O)c1O (stereo unspecified) | -5 | 11* | -5 | 3 | 9 | -8
COc1ccc(/C(C)=N/Nc2nc(C)cc(-c3ccccc3)n2)cc1 | 5 | 0 | 83* | 1 | 32 | 9
CCn1c2ccccc2c2cc(NC(=O)COC(=O)c3ccc(O)cc3)ccc21 | 5 | 15* | 3 | -1 | -6 | 2
Cc1cc(C)nc(SCC(=O)NC2=NN=C(c3ccc(Br)cc3)CS2)n1 | -3 | -2 | 113* | 0 | 17 | 1
CC(C)CCn1c(=O)c2ccccc2n2c(CN3CCCC3)nnc12 | -14 | -1 | -11 | -2 | 22 | 7
COc1cccc(NC(=O)C2CCOC2=O)c1 (stereo unspecified) | -16 | 1 | -1 | 3 | -3 | 3
CCCCC(=O)Nc1cc([N+](=O)[O-])ccc1F | -14 | -8 | -2 | 1 | 12 | -1
Cc1cc(Cl)ccc1N=c1ssnc1Cl | -13 | 24* | 25 | 3 | 17 | 3
Cc1ccc(-c2cc(C(=O)N3CCN(c4ccc(O)cc4)CC3)c3ccccc3n2)cc1 | 79* | -1 | -3 | 2 | 34 | -16
SMILES | CSC inhib | NR3A LBD binder | Beta apoptosis | MPTP inh | Mdm2-MdmX inh | Gli-Sufu block
Cc1cccc(C)c1NC(=O)CNC(=O)CNC(=O)c1ccc2ccccc2c1 | · | · | · | 0 | · | ·
CS(=O)(=O)N(CCc1ccccc1)CC(=O)NCc1ccccc1 | 7 | 36* | -10 | 1 | -20 | 3
O=C(O)/C=C/C(=O)Nc1cccc(C(F)(F)F)c1 | -10 | 0 | -3 | -1 | 0 | -11
NC(=S)N/N=C/c1c(O)c(Br)cc2oc3c(c12)CCCC3 | 39 | 10* | 82* | 37 | 47 | -12
COc1cc(/C=N/NC(=O)c2cccc([N+](=O)[O-])c2)ccc1OCc1ccccc1 | 17 | 22* | 2 | 0 | -1 | -12
CCOC(=O)CC(=O)CSc1nc(N)c(C#N)c(-c2ccc(Cl)cc2)c1C#N | · | 16* | -2 | 0 | 12 | 7
CC(OC(=O)CN(C)S(=O)(=O)c1ccc(Cl)cc1)C(=O)Nc1ccc(N2CCOCC2)cc1 (stereo unspecified) | · | -1 | · | -1 | · | 11
COc1ccc(C(=O)Nc2cc(-c3ccc(C)cc3)no2)cc1 | 17 | 11* | -8 | 2 | 38 | -23
CC(C)(C)CC(=O)N1CCN(c2ccc(S(=O)(=O)N3CCOCC3)cc2[N+](=O)[O-])CC1 | -14 | 2 | -1 | -1 | 31 | -1
O=S(=O)(c1cccc(Cl)c1)N1CCC(c2nc3ccccc3[nH]2)CC1 | 18 | 27* | 28 | 1 | 7 | 48
O=C(/C=C/c1ccc(Cl)c(Cl)c1)NC1=NCCS1 | -10 | -3 | -24 | 1 | -29 | -45
Fc1ccc(NC(=S)Nc2cccc3cnccc23)cc1 | 36 | -2 | 0 | 0 | -2 | -7
CCOc1ccc(Nc2nc(NCC3CCCO3)c3ccccc3n2)cc1 (stereo unspecified) | -15 | -2 | 52 | 10 | 28 | 71*
Fc1cccc(-c2cc3nc(-c4ccccc4)cc(N4CCC5(CC4)OCCO5)n3n2)c1 | 61 | -2 | 0 | 0 | 26 | 4
CCn1c(CC(=O)Nc2ccccc2F)nnc1SCC(=O)Nc1nncs1 | -13 | 0 | 2 | -1 | -1 | -8
CC(=O)n1cc(/C=N/NC(=O)c2ccccc2O)c2ccccc21 | 0 | 32* | -6 | 0 | 9 | 1
COc1cc(/C=C2/NC(=O)N(Cc3ccccc3F)C2=O)ccc1Oc1ccc([N+](=O)[O-])cn1 | -6 | -1 | 3 | 3 | 14 | 12
CN(C)c1ccc(NC(=O)/C=C/c2ccccc2Cl)cc1 | 49 | 31* | 11 | 2 | -100 | -57
CC(=O)Nc1ccc(NS(=O)(=O)c2ccc(-c3cnc(C4CC4)o3)cc2)cc1 | · | -3 | · | -2 | 43 | -9
O=C(C1=C[C@@H](c2ccc(C(F)(F)F)cc2)C[C@@H](OCCCCO)O1)N1CCN(Cc2ccccc2)CC1 | -7 | -5 | 116* | 0 | 8 | 10
COc1ccc(-c2cc(CNc3nc(NC(C)C)nc4cc(-c5ccccc5)sc34)on2)cc1 | · | · | · | 6 | · | ·
COc1ccc(NC(=O)c2cc(C3CCCCN3S(=O)(=O)Cc3ccccc3)on2)c(C)c1 (stereo unspecified) | · | · | · | -2 | · | ·
